From the supplement of paper PMC11732987, “Enantioselective OTUD7B fragment discovery through chemoproteomics screening and high-throughput optimisation” (Communications Chemistry, 2025)

Tests used:
Assay in all cases: log2 ratio of Biotin-Ahx-Ub-VS probe labelling (fragment/DMSO); higher = less target engagement (more negative = stronger competition), active = hit call of the paper (q ≤ 0.05, log2 ratio ≤ -1)
Details in all cases: compound concentration: 200 uM; treatment time: 3 h
OTUD6B = target: T1, OTUD6B (UniProt Q8N6M0)
T1 sequence (whole entry): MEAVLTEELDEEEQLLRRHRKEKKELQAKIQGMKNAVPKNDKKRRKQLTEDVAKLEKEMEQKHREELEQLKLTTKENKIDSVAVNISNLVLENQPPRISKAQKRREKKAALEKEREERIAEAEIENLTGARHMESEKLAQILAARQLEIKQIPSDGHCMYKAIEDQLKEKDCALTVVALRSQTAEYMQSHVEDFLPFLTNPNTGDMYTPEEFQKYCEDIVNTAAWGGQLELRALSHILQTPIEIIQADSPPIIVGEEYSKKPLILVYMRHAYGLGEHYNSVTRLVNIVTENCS
Outline: (§1)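 Triplicate samples of HEK293T lysate, 495 µg each, received fragment at 200 µM or vehicle for 3 h, followed by Biotin-Ahx-Ub-VS (0.5 µM final) for 1 h. After NeutrAvidin enrichment of labelled DUBs and LysC/trypsin digestion, peptides were run by diaPASEF LC-MS/MS. The values are average log2 fragment/vehicle ratios from global-median-normalised Spectronaut label-free quantities, tested by unpaired t-test on proteins having ≥2 unique peptides.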

OTUD7B = target: T2, OTUD7B (UniProt Q6GQQ9)
T2 sequence (whole entry): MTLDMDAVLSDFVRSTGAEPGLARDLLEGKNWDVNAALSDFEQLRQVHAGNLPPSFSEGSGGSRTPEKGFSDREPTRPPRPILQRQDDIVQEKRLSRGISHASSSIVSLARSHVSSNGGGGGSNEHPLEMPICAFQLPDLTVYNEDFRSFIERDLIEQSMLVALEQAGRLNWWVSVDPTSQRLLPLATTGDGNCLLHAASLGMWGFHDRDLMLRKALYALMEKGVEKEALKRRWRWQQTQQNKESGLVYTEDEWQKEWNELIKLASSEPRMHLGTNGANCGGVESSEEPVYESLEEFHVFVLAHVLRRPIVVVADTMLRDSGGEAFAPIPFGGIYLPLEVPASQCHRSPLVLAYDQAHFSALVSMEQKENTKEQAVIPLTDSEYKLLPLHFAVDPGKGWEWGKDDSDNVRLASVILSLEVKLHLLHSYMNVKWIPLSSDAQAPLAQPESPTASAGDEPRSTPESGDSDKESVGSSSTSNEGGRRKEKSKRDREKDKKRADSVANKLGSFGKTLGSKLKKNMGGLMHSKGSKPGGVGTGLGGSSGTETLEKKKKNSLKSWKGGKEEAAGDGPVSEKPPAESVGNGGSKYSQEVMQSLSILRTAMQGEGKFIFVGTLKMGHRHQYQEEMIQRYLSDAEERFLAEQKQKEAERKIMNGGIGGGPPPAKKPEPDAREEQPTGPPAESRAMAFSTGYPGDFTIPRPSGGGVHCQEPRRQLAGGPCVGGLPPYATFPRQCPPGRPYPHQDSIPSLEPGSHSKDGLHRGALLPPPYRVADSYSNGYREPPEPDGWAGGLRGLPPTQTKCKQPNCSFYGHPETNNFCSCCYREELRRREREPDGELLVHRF
Outline: as §1

PRPF8 = PRPF8 (UniProt Q6P2Q9)
Outline: as §1

PSMD7 = target: T3, PSMD7 (UniProt P51665)
T3 sequence (whole entry): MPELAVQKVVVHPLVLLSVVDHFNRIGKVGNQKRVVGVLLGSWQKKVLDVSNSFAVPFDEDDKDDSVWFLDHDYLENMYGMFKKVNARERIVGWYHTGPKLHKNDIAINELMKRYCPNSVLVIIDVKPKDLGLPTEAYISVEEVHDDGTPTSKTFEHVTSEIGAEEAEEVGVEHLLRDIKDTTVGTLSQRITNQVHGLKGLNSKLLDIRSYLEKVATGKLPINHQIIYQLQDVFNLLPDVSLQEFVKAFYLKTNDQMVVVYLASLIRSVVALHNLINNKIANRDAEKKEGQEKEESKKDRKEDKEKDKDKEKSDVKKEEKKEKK
Outline: as §1

UCHL1 = UCHL1 (UniProt P09936)
Outline: as §1

UCHL3 = target: T4, UCHL3 (UniProt P15374)
T4 sequence (whole entry): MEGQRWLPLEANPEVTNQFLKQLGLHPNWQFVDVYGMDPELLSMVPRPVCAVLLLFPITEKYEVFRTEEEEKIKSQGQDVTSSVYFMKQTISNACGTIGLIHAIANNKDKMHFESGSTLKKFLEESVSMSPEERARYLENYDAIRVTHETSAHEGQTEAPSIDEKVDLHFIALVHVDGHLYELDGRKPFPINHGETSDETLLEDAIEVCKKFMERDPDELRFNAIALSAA
Outline: as §1

UCHL5 = target: T5, UCHL5 (UniProt Q9Y5K5)
T5 sequence (whole entry): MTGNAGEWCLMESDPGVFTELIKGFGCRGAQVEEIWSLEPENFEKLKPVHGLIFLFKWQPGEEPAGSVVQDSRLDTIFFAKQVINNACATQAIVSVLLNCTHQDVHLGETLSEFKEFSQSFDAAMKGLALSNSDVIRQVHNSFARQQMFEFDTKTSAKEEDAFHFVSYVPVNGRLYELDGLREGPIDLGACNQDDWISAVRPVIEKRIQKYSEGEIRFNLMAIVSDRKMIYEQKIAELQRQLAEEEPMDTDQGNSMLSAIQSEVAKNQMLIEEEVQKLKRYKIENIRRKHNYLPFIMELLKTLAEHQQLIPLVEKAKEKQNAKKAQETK
Outline: as §1

USP10 = USP10 (UniProt Q14694)
Outline: as §1

USP15 = target: T6, USP15 (UniProt Q9Y4E8)
T6 sequence (whole entry): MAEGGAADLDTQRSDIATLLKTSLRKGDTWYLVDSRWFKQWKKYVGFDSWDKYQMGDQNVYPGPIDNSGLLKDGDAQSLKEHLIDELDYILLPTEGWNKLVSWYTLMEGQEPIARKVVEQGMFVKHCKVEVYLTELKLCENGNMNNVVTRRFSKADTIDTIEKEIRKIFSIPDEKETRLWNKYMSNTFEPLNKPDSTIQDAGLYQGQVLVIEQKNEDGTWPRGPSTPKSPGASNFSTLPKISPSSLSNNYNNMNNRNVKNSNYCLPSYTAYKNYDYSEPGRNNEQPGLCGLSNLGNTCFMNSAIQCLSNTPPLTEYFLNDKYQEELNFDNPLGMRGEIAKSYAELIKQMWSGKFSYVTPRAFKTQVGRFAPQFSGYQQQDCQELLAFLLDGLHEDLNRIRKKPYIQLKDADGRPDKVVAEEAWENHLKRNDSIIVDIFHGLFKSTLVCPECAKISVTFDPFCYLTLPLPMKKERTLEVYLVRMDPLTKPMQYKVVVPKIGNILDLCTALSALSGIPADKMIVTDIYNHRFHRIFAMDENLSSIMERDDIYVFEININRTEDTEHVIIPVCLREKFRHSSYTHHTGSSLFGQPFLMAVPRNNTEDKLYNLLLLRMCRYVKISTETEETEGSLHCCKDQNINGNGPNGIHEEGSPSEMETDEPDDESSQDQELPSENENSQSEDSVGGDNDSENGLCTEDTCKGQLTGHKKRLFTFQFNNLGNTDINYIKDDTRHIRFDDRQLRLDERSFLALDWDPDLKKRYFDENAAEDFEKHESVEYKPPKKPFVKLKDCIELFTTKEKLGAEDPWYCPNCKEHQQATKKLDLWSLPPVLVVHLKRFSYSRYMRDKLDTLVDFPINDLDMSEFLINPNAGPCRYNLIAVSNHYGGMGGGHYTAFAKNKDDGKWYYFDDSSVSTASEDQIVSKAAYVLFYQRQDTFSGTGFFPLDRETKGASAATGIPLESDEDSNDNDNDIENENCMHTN
Outline: as §1

USP16 = USP16 (UniProt Q9Y5T5)
Outline: as §1

Measured: log2 ratio of Biotin-Ahx-Ub-VS probe labelling

Sequence of USP16 (Q9Y5T5 whole entry, looked up): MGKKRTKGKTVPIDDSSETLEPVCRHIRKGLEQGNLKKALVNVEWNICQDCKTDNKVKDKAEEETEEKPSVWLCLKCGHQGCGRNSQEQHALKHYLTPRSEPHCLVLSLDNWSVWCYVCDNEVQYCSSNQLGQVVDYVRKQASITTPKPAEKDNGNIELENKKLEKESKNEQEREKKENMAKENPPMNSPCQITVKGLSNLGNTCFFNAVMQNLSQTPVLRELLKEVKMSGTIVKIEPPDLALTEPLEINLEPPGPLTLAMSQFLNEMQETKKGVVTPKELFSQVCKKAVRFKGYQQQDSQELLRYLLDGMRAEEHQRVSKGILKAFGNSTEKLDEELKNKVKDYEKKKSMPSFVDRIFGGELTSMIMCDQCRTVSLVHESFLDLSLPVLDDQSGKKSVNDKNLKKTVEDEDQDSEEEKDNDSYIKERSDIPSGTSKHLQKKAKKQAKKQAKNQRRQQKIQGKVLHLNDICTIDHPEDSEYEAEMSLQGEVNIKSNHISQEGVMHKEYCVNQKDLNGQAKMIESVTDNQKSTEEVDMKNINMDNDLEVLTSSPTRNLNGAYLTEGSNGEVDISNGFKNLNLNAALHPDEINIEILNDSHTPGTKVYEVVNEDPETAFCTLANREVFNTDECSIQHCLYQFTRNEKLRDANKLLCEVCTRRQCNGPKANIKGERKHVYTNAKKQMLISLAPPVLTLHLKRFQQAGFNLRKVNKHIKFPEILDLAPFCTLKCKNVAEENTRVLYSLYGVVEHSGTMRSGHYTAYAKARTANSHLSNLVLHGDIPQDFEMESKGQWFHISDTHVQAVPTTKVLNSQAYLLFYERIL
Sequence of UCHL1 (P09936 whole entry, looked up): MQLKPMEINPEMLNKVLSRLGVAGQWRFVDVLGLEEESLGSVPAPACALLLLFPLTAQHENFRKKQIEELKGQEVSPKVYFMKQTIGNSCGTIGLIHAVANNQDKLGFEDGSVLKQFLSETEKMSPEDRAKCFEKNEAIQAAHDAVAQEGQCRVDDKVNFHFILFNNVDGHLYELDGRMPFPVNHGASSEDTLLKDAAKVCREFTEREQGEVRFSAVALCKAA
Sequence of USP10 (Q14694 whole entry): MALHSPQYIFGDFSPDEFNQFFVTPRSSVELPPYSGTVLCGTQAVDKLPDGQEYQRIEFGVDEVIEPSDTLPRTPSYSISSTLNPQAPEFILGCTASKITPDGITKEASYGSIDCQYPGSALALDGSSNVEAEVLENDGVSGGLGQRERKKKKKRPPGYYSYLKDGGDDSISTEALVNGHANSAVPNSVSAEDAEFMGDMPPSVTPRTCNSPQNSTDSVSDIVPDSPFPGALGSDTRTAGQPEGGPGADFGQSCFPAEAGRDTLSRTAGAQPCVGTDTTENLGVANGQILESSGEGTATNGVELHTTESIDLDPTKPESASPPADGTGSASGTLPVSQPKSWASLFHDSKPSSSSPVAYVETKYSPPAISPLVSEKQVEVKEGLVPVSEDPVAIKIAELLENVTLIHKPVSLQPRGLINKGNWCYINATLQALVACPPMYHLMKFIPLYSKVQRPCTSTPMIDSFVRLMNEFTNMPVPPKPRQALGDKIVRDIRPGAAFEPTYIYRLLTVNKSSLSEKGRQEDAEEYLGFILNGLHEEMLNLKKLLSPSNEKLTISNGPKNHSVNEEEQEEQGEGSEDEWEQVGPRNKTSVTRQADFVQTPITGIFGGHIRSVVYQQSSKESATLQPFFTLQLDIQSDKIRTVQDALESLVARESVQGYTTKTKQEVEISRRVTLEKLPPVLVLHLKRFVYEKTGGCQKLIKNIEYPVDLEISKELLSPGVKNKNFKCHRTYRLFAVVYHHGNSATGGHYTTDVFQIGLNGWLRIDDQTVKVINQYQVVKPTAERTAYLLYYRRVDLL

O=C(CCl)N1CCC2(CCC(O)CC2)CC1
inactive: OTUD6B -0.306 | OTUD7B -0.236 | PRPF8 -0.102 | PSMD7 -0.109 | UCHL3 0.404 | UCHL5 -0.157 | USP10 -0.17 | USP15 -0.243 | USP16 0.0341
active: UCHL1 -1.76
